DT40 TDP1 no CPT: qHTS for Inhibitors of human tyrosyl-DNA phosphodiesterase 1 (TDP1): qHTS in cells in absence of CPT. DT40 Tdp1-/- hTDP1 cells, no CPT, ATP luminescence, 48 h. Potency, µM (titrated, usually from 46.2 µM), inactives show at the highest dose activity change, negative = growth inhibition, usual class: inhibitors. hit rate 15% among 420,000. AID 686978, 2013; note: nearly all actives have a fitted effect of over 55% in size
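No-CPT arm: Tdp1-/-;hTDP1 DT40 cells (400/well) plus compounds, incubated ≥48 hr at 37 °C. Readout CellTiter-Glo luminescence.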
PLK1 PBD block: PLK1 (human) polo-box domain binding inhibition | P53350 | Plk1 PBD binding of FITC phosphopeptide, fluorescence polarization | Potency, µM, inactives show max response, negative = inhibition, most hits filed as inhibitors | hit rate 2.8% among 360,000; note: series mostly up to about 57 µM; nearly all actives have a fitted effect of over 65% in size
Target sequence (P53350 whole entry, looked up, the tested form may be a part): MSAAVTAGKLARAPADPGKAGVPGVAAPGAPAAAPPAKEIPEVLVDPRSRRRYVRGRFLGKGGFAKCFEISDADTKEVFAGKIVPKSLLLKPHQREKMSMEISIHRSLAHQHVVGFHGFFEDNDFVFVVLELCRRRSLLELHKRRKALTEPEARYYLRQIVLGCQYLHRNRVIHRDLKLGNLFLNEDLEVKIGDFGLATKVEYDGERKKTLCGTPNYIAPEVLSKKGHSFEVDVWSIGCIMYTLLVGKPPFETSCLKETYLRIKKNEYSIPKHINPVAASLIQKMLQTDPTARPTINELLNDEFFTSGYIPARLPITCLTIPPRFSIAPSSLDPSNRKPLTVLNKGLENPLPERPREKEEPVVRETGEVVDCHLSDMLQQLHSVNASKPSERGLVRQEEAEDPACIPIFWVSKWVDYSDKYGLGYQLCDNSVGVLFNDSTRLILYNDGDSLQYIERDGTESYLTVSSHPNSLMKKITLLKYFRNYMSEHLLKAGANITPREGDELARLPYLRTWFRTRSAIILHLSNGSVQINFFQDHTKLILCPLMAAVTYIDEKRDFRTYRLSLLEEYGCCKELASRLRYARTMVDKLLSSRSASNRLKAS
DT40 TDP1 CPT: growth inhibition of DT40 Tdp1-/-;hTDP1 cells with camptothecin (screen for TDP1 inhibitors) | chicken DT40 Tdp1-/-;hTDP1 cells + 20 nM CPT, ATP luminescence, 48 h | Potency, µM (series often up to 46.2 µM), inactives show top-dose activity change, negative = growth inhibition, usual class: inhibitors | hit rate 12% among 420,000; note: nearly all actives have a fitted effect of over 55% in size
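Chicken DT40 Tdp1-/- cells stably complemented with human TDP1 were seeded at 400 cells/well in medium containing 20 nM camptothecin, exposed to pin-transferred compounds, and grown at 37 °C for at least 48 hr. Viability was read as ATP luminescence.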
TDP1 block: blocks human tyrosyl-DNA phosphodiesterase 1. Q9NUW8. recombinant TDP1, AlphaScreen DNA substrate cleavage. Potency, µM (titrated, usually from 130 µM), without a hit: top-dose activity change, negative = inhibition, hits mostly inhibitors. hit rate 0.28% among 350,000. AID 485290; note: nearly all actives have a fitted effect of over 40% in size
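Signal: AlphaScreen proximity between streptavidin donor and anti-FITC acceptor beads on intact substrate. Reaction: Tdp1 1 nM, substrate 15 nM final, 5 min RT after 15 min compound preincubation.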
VDR inh: inhibitors of human vitamin D receptor. P11473. VDR-SRC2-3 peptide fluorescence polarization, 2 h. Potency, µM, without a hit: max response, negative = inhibition, hits mostly inhibitors. hit rate 0.93% among 400,000
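Inhibition of the VDR/SRC2-3 peptide interaction is quantified by fluorescence polarization. Compounds (23 nl, pintool) incubate with the reagents for 2 hours at ambient room temperature.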
GCN5L2 inh: GCN5L2 (KAT2A) acetyltransferase inhibition; Potency, µM (highest dose often 58.9 µM), for the others: at the highest dose activity change, negative = inhibition, most hits filed as inhibitors; hit rate 0.21% among 390,000; Q92830; GCN5L2 HAT assay, ThioGlo1 CoA-SH fluorescence; AID 504327
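ThioGlo1-coupled HAT assay: 20nM GCN5L2, 70uM acetyl-CoA, 75uM H3(1-25) peptide, pH 7.5. Fluorescence read at 340/540nm at start and after 20 min at room temperature.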
* hit, by the source's call; ? = inconclusive; . = no result given; [ ] = remark or other dose. This is a sample that favours compounds with a hit; in the whole collection about 18% have one here. Calls come from the whole dose curve; as a rule, active = well fitted curve in the direction sought with a large enough effect; inconclusive = small, poorly fitted or top-dose-only effect, or another doubt; inactive = no such curve, though single readings can be large; an effect the other way counts as inactive or inconclusive. % is set by controls: 0 for no effect and ±100 for the full control effect; potency is the fitted concentration of half-maximal effect.

SMILES	DT40 TDP1 no CPT	PLK1 PBD block	DT40 TDP1 CPT	TDP1 block	VDR inh	GCN5L2 inh
CCc1nc(NCCN2CCOCC2)c(C#N)c2c1CCCC2	-20%	-11%	3.3µM*	7%	-3%	-1%
COC(=O)c1ccccc1NC(=O)CCC(=O)N1CC(C)Sc2ccccc21 (stereo unspecified)	15µM*	.	16µM*	-5%	13%	-1%
Cc1ccc(-c2cc(C(F)F)n3ncc(C(=O)N4CCN(c5cccc(C)c5C)CC4)c3n2)cc1	18µM*	-8%	?	3%	-5%	.
Cc1nc2cccnc2n1-c1cccc(C(=O)NCc2ccc(OC(C)C)cc2)c1	?	.	?	3%	-1%	-2%
CN(C1CCCCC1)S(=O)(=O)c1ccc(S(=O)(=O)N(CC(=O)Nc2ccccc2)C2CC2)cc1	23µM*	-13%	?	-9%	-13%	-1%
CC(=O)Nc1nnc(SCc2cc(=O)c3cccc(Cl)c3[nH]2)s1	-26%	.	?	-8%	6%	-7%
COc1ccccc1N1CCN(C(=O)c2cc3cc(Cl)ccc3[nH]2)CC1	18µM*	-2%	16µM*	4%	-2%	-4%
Cc1cc(C(=O)NCCc2ccc(S(=O)(=O)NC(=O)NN3CCCCCC3)cc2)no1	?	.	?	3%	-7%	-20%
CC1(C(=O)Nc2cccc(Oc3ccccc3)c2)CCN1Cc1cccc2c1OCO2 (stereo unspecified)	?	-4%	?	.	.	.
CC(C)CCNC(=O)CCSCCC(=O)NCCC(C)C	0%	-11%	10%	2%	-2%	0%
CN(C)Cc1ccccc1-c1cc(Nc2ccccc2)ncn1	-9%	.	3%	-5%[56.1 µM]	5%	-3%
CC1=C(c2ccc(C)c(C)c2)S(=O)(=O)N=C1N1CCC(C(=O)NCCc2ccc(Cl)cc2)CC1	7.3µM*	.	13µM*	1%	-3%	-12%
Nc1nc(Cl)cc(N2CCC(c3cc(-c4ccc(Cl)cc4Cl)n[nH]3)CC2)n1	4.1µM*	4%	4.1µM*	6%	13%	-10%
COCC(=O)Nc1cc(C(=O)NC2C3CC4CC2CC(O)(C4)C3)cc2nc(-c3ccccc3)n(C)c12 (stereo unspecified)	-5%	.	-1%	.	.	.
CCC(=O)N(Cc1cc2cc(OC)ccc2[nH]c1=O)c1cc(C)ccc1C	-29%	-6%	?	6%	0%	-19%
O=C1NC(=S)/C(=C\c2ccc(-c3ccccc3Cl)o2)S1	13µM*	13µM*	23µM*	6%	-20%	-25%
CC(C)CCN(C(=O)c1ccccn1)c1c(N)n(Cc2ccccc2)c(=O)[nH]c1=O	-15%	-9%	-12%	-1%	-1%	-4%
CC(C)N1CCN(C(=O)c2ccc(NC(=O)c3ccc(Br)o3)cc2)CC1	2%	-2%	-1%	.	-13%	-6%
COC(=O)[C@@H]1C[C@@H]2CC[C@@H](O)C[C@@H]2N1CC1CCCCC1	.	.	.	-3%	.	.
Cc1c2cnn(-c3ccccc3)c(=O)c2c(C)n1CC(=O)N1CCN(c2cccc(Cl)c2)CC1	13µM*	.	18µM*	3%	11%	-7%
CC(=O)N1CCc2c(sc3c2c(=O)n(-c2ccccc2)c(=O)n3CC(=O)Nc2ccccc2)C1	46%	.	31%	0%	9%	-5%
Cc1ccccc1Cn1nnc2c1C(=O)c1ccccc1C2=O	6.5µM*	-8%	8.2µM*	.	3%	.
CCOc1ccc(CN2CCN(S(=O)(=O)c3ccc(NC(C)=O)cc3)CC2)cc1	15µM*	1%	?	6%	-19%	-1%
CC(C)C(NC(N)=O)C(=O)NC1CCCCC1 (stereo unspecified)	.	.	.	0%	.	-2%
CCOC(=O)C1=C(COC(=O)CCOc2ccc(C)cc2)NC(=O)NC1C (stereo unspecified)	5.8µM*	-6%	6.5µM*	.	12%	-6%
SMILES	DT40 TDP1 no CPT	PLK1 PBD block	DT40 TDP1 CPT	TDP1 block	VDR inh	GCN5L2 inh
COc1ccc(CC(=O)OC(C)C(=O)NC2CCCCC2C)cc1 (stereo unspecified)	-28%	0%	2%	-2%	-16%	-13%
CCOc1ccc(NC(=O)N(CCN2CCOCC2)Cc2ccc3c(c2)CCCN3CC)cc1	-4%	0%	?	11%	11%	-6%
CCOC(=O)/C(=N/Nc1ccc(C)cc1)S(=O)(=O)c1ccc(Cl)cc1	?	-12%	16µM*	5%	-1%	-6%
CCn1c(C)c(C2N3CC4(C)CN2CC(CC)(C3)C4=O)c2ccccc21 (stereo unspecified)	?	.	-6%	0%	3%	-4%
COc1cccc(CNC(=O)C2CCCN(S(=O)(=O)c3cn(C)cn3)C2)c1 (stereo unspecified)	-11%	.	-2%	4%	8%	-1%
Oc1ccc(-c2nc3ccccc3nc2-c2ccccc2)cc1	?	-1%	?	2%	-3%	-5%
CCN(c1ccc2c(c1)OCO2)S(=O)(=O)c1cc(Br)cc2c1N(C(C)=O)CC2	?	-13%	?	4%	8%	-6%
Cc1ccc(C)c(S(=O)(=O)/N=C2\C=C(NS(=O)(=O)c3ccccc3)C(=O)c3ccccc32)c1	16µM*	27µM*	16µM*	.	-15%	-3%
Cc1cccc(OCC(=O)Nc2nonc2-c2ccc(Br)cc2)c1C	?	.	18µM*	11%	11%	-6%
CS(=O)(=O)N1CCN(c2ccc(NC(=O)c3cc4ccccc4o3)cc2)CC1	5%	4%	-26%	3%	4%	-5%
COc1ccc(-c2ccc(-c3nc4ccc(C)cn4c3NC3CCCCC3)cc2OC)cc1	13µM*	4%	10µM*	1%	-5%	-17%
Cc1cc(-n2c(C)cc(C(=O)CSc3ccc4c(c3)OCCO4)c2C)no1	26µM*	?	?	4%	-28%	-11%
COc1ccccc1N(C)S(=O)(=O)c1ccc(C(=O)N2CCCc3ccccc32)cc1	23µM*	1%	21µM*	.	1%	-13%

Bioassay records: PubChem BioAssay, National Center for Advancing Translational Sciences (NCATS)
